These results are taken from PubChem BioAssay (Tox21).

Each structure is given as a SMILES string. Records with an inconclusive call do not appear. Active and inactive are the calls of the source. Unless noted, calls follow the shape of the dose curve; as a rule, active = well fitted curve in the direction sought with a large enough effect in the repeat runs; inconclusive = weak or mixed curves; inactive = no such curve, though single readings can be large; an effect the other way counts as inactive or inconclusive.

A short description of experiment [1]: qHTS assay to identify small molecule agonists of the RXR signaling pathway - cell viability counter screen (AID 1159529). Also: series mostly up to about 77 µM; nearly all actives have a fitted effect of over 50% in size. The procedure, abridged:
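Cell viability is measured by CellTiter-Glo luminescence, 30 min at room temperature, in wells already read for beta-lactamase. Engineered HEK 293T cells (RXR-alpha-UAS-bla) are dosed 16 hr at 37 C. Tetraoctyl ammonium bromide serves as positive control.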
Background: Quantitative high-throughput screening tests each substance at several concentrations.

A short description of experiment [2]: qHTS assay to identify small molecule antagonists of the retinoid acid receptor (RAR) signaling pathway - cell viability counter screen (AID 1159551). Also: nearly all actives have a fitted effect of over 35% in size. The procedure, abridged:
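Luminescent ATP quantitation (CellTiter-Glo) gave cell viability in C3RL4 cells exposed to test chemicals for 6 h at 37 C alongside 1 uM final retinol.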

Experiment [3] is described as follows: qHTS assay to identify small molecule antagonists of the estrogen related receptor (ERR) signaling pathway from Tox21 library - cell viability counter screen (AID 1224834). Also: nearly all actives have a fitted effect of over 30% in size. The procedure, abridged:
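Fluorescence from CellTiter-Fluor gives the viability read-out, taken 30 min after reagent addition. Before that, ERR cells seeded 6 h earlier were incubated with compounds for 17.5 h at 37 C.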

Experiment [4] has as its target Luciferin 4-monooxygenase (Photinus pyralis) (UniProt P08659). Nature of the experiment: qHTS assay to identify small molecule inhibitors of firefly luciferase (AID 1224835). Also: nearly all actives have a fitted effect of over 25% in size. Also: potency is read from the fitted curve at half-maximal effect. Summed up: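 Inhibition of purified Photinus luciferase is measured by luminescence. Substrate levels (D-luciferin, ATP) sit at their KM values. Each compound is tested in a concentration series.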

The nature of experiment [5]: qHTS assay to identify small molecule agonists of the constitutive androstane receptor (CAR) signaling pathway - cell viability counter screen (AID 1224836). Also: series mostly up to about 92 µM; nearly all actives have a fitted effect of over 45% in size. Summed up: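 Counter screen multiplexed with the CAR reporter readout: HepG2 cells co-transfected with hCAR and the CYP2B6-2.2kb construct receive a 15-concentration compound series and 0.75 uM PK11195 (final), then CellTiter-Fluor fluorescence is read after 23 h.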

Experiment [6] is described as follows: qHTS assay to identify small molecule antagonists of the constitutive androstane receptor (CAR) signaling pathway - cell viability counter screen (AID 1224837). Also: series mostly up to about 92 µM; nearly all actives have a fitted effect of over 45% in size. Summed up:
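HepG2-CYP2B6-hCAR cells, 2500/well, 4 hr pre-incubation; compound titration, 15 conc.; CITCO 50 nM final; 23 hr, 37 C/5% CO2; CellTiter-Fluor, fluorescence intensity.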

In experiment [7] the target is Nuclear receptor subfamily 1 group I member 3 (Homo sapiens) (UniProt Q14994). Nature of the experiment: qHTS assay to identify small molecule antagonists of the constitutive androstane receptor (CAR) signaling pathway (AID 1224838).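 Also: HepG2 cells stably expressing hCAR with CYP2B6 luciferase reporter stimulated by CITCO; nearly all actives have a fitted effect of over 40% in size.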 The procedure, abridged:
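HepG2-CYP2B6-hCAR cells; 4 h pre-incubation; cpd (15 conc) + CITCO 50 nM final; 24 h, 37 C/5% CO2; ONE-Glo, luminescence.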

For experiment [8] the target is unchanged. Nature of the experiment: qHTS assay to identify small molecule agonists of the constitutive androstane receptor (CAR) signaling pathway (AID 1224839). Also: nearly all actives have a fitted effect of over 15% in size. Also: potency is read from the fitted curve at half-maximal effect. Summed up: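 A 15-concentration quantitative screen uses HepG2 cells co-transfected stably with human CAR and CYP2B6-2.2kb reporter. Treatment lasts 24 h with 0.75 uM PK11195 final present; ONE-Glo luminescence is the signal.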

A short description of experiment [9]: qHTS assay to identify small molecule antagonists of the estrogen related receptor signaling pathway with the pleiotropic PPARgamma coactivator (PGC) from Tox21 10K library - cell viability counter screen (AID 1224840; active = well fitted cell-killing curve with a large enough effect in the repeat runs, not every such curve was filed as active; also: nearly all actives have a fitted effect of over 40% in size). Summed up: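 PGC/ERR cells, 2,000/well; 6 h pre-incubation 37 C/5% CO2; cpd in DMSO via pin tool; 17.5 h 37 C; CellTiter-Fluor, 30 min; fluorescence.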

A short description of experiment [10]: qHTS assay to identify small molecule agonists of the retinoic acid receptor (RAR) signaling pathway (AID 1159553). Also: potency is read from the fitted curve at half-maximal effect. Summed up: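 Luminescence from a RARE-driven luciferase reporter in C3RL4 cells served as the read-out, measured after 30 min with detection reagent at room temperature. Compounds in DMSO were applied for 6 hr at 37 C following overnight seeding.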

Experiment [11] in a line: qHTS assay to identify small molecule agonists of the estrogen related receptor signaling pathway with the pleiotropic PPARgamma coactivator (PGC) from Tox21 10K library (AID 1224842). Also: nearly all actives have a fitted effect of over 15% in size. Also: potency is read from the fitted curve at half-maximal effect. The procedure, abridged:
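Luminescence from One-Glo (30 min, room temperature) measured after PGC/ERR cells had 18 h at 37 C with pinned compound (23 nL in DMSO). Cells had been seeded at 2,000 per well and pre-incubated 6 h.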

Experiment [12] in a line: qHTS assay to identify small molecule antagonists of the estrogen related receptor signaling pathway with the pleiotropic PPARgamma coactivator (PGC) from Tox21 10K library (AID 1224841; call rule not given here; also: series mostly up to about 92 µM; actives are mostly falling curves and most rising ones were filed inactive; nearly all actives have a fitted effect of over 50% in size). Summed up: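 PGC/ERR cell line, 2,000 cells/well; 6 h pre-incubation 37 C/5% CO2; compounds (DMSO) pinned in; 18 h, 37 C; One-Glo, 30 min RT; luminescence.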
Experiment [13] in a line: qHTS assay to identify small molecule antagonists of the estrogen related receptor (ERR) signaling pathway - cell viability counter screen (AID 1224818).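 Also: series mostly up to about 46 µM; viability measured after 17.5 h of compound exposure.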 Summed up: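 Multiplexed counter screen to separate cytotoxic compounds from true ERR modulators. ERR cells received DMSO-dissolved compounds after a 6 h pre-incubation, were exposed 17.5 h at 37 C, then assayed with CellTiter-Fluor fluorescence.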

Experiment [14] can be described thus: qHTS assay to identify small molecule antagonists of the estrogen related receptor signaling pathway with the pleiotropic PPARgamma coactivator (PGC) cell viability counter screen (AID 1224822; also: series mostly up to about 46 µM). The procedure, abridged:
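Cells: PGC/ERR, 2,000/well, 1536-well format. Pre-incubation 6 h, 37 C/5% CO2. Compound exposure 17.5 h, 37 C. Detection: CellTiter-Fluor, 30 min, fluorescence.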

Sequence of Nuclear receptor subfamily 1 group I member 3 (Homo sapiens) (Q14994 whole entry, looked up): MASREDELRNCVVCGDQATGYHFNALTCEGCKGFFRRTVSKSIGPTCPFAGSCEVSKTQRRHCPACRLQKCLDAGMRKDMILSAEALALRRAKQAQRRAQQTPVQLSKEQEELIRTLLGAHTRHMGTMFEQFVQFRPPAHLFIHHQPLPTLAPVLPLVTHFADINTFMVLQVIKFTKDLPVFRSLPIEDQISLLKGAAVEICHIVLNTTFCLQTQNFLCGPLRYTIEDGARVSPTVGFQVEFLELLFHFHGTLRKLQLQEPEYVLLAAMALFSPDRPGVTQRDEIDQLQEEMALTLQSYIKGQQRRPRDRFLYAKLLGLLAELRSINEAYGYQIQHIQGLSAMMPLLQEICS
Sequence of Luciferin 4-monooxygenase (Photinus pyralis) (P08659 whole entry, looked up): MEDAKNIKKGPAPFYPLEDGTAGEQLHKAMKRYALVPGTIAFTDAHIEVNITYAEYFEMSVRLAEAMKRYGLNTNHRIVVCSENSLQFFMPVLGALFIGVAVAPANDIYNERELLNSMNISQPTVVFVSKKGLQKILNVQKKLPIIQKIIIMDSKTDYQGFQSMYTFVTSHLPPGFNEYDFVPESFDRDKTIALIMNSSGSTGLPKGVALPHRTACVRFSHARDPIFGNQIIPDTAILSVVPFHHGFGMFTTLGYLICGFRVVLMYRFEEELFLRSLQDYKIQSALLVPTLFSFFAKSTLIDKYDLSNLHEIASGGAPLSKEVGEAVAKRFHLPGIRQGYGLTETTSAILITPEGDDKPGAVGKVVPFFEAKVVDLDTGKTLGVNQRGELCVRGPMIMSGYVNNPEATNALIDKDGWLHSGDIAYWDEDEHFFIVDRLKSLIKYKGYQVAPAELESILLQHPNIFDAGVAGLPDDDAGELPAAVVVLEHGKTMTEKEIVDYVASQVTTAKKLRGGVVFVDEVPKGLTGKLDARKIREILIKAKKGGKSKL

Regarding `S=c1[nH][nH]c(=S)s1`, the Potency entry in [1], in experiment [3], in experiment [5], in experiment [6], in [7] and in experiment [8] was “inactive” each time. For the same molecule, the Potency entry in experiment [9] is “inactive”. Besides, in experiment [2], the molecule was classed as inactive. Moreover, the Potency in [4] was 11.2 µM (active).
On to `O=C(Cl)c1cc(Cl)cc(Cl)c1`, for which the Potency entry in [1], in experiment [3], in [4], in experiment [5], in experiment [6] and in [7] was “inactive” throughout. The Potency entry in experiment [8] and in [9] was “inactive” throughout. Moreover, the call in [2] was inactive.
As to `CC(=O)CC/C=C(\C)CC/C=C(\C)CC/C=C(\C)CCC=C(C)C`, the Potency entry in experiment [1], in [10], in experiment [3], in [4], in experiment [5] and in [6] was “inactive” each time. The Potency entry in experiment [7] and in [9] was “inactive” each time. For the same molecule, the call in experiment [2] was inactive.
Turning to `C=CC(C)CCC=C(C)C` (stereo not drawn), the Potency entry in [1], in experiment [10], in experiment [3], in [4], in experiment [5] and in experiment [6] was “inactive” each time. In addition, the Potency result in experiment [9] was “inactive”. Also, in experiment [2], the call was inactive.
For `CC1(C)C(=O)NC(=O)N1CO`, the Potency entry in experiment [1], in experiment [3], in [4], in experiment [5], in experiment [6] and in experiment [7] was “inactive” throughout. The Potency result in [8] and in experiment [9] was “inactive” in each case. The outcome in experiment [2] was inactive.
For `CCCCCCCCC(=O)OCC(C)OC(=O)CCCCCCCC` (stereo not drawn), the Potency entry in experiment [1], in experiment [10], in experiment [3], in [4], in [5] and in experiment [6] was “inactive” throughout. Further, the Potency result in [7], in experiment [8] and in [9] was “inactive” throughout. Further, the outcome in [2] was inactive.
For `C1CCN(CN2CCCCC2)CC1`, the Potency result in [1], in [3], in experiment [4], in experiment [5], in experiment [6] and in experiment [7] was “inactive” in each case. Moreover, the Potency result in experiment [8] and in experiment [9] was “inactive” each time. In addition, in experiment [2], the molecule was called inactive.
On to `C[C@]12CCC(=O)C=C1[C@@H]1C[C@@H]1[C@H]1[C@@H]3[C@@H]4C[C@@H]4[C@@]4(CCC(=O)O4)[C@@]3(C)CC[C@@H]12`, for which the Potency entry in experiment [1], in experiment [10], in experiment [3], in experiment [4], in [5] and in [6] was “inactive” in each case. The Potency result in [8], in [9] and in experiment [11] was “inactive” in each case. Also, the molecule was classed as inactive in experiment [2].
For `CC(C)C/C=C(\C=O)c1ccccc1`, the Potency result in experiment [1], in [10], in experiment [4], in [5], in experiment [6] and in [7] was “inactive” in each case. Moreover, the Potency entry in experiment [8], in experiment [9] and in experiment [12] was “inactive” each time. Moreover, the result in experiment [2] was inactive.
With `CCc1ccc(C(=O)C(C)CN2CCCCC2)cc1` (stereo not drawn), the Potency entry in experiment [1], in experiment [10], in experiment [3], in experiment [4], in [5] and in experiment [6] was “inactive” throughout. The Potency entry in [8] and in experiment [9] was “inactive” each time. For the same molecule, the molecule was called inactive in experiment [2].
`O=C(OCCN1CCOCC1)c1cccnc1Nc1cccc(C(F)(F)F)c1`: the Potency entry in experiment [1], in [3], in [4], in experiment [5], in experiment [6] and in [7] was “inactive” throughout. Besides, the Potency entry in [8] and in experiment [9] was “inactive” in each case. Also, the molecule was called inactive in [2].
Regarding `CO[C@@H]1COCC[C@@H]1N[C@@H]1CC[C@@](C(=O)N2CCc3ncc(C(F)(F)F)cc3C2)(C(C)C)C1`, the Potency result in experiment [1], in experiment [3], in experiment [4], in experiment [5], in experiment [6] and in experiment [7] was “inactive” in each case. The Potency entry in [8] was “inactive”. The call in experiment [2] was inactive.
With `O=C(O)c1ccncc1`, the Potency result in [1], in experiment [10], in experiment [3], in experiment [9] and in experiment [11] was “inactive” throughout. Further, the call in experiment [2] was inactive. The Potency in experiment [4] is 73 µM (active).
Regarding `CCC(C(=O)O)c1ccc(N2Cc3ccccc3C2=O)cc1` (stereo not drawn), the Potency result in [1], in experiment [3], in [5], in [6] and in experiment [7] was “inactive” each time. Besides, the molecule was called inactive in experiment [2]. The Potency in experiment [10] is 3.76 µM (active); in experiment [4], 9.77 µM (active); in experiment [8], 5.96 µM (active).
As for `O=[N+]([O-])c1cccc(I)c1`, the Potency entry in [1], in [10], in experiment [3], in experiment [4], in [5] and in experiment [6] was “inactive” throughout. Moreover, the Potency result in experiment [7], in experiment [8] and in experiment [9] was “inactive” throughout. Besides, the outcome in experiment [2] was inactive.
Take `C[C@H]1C[C@H]2[C@@H]3CCC4=CC(=O)C=C[C@]4(C)[C@@]3(F)[C@@H](O)C[C@]2(C)[C@@]1(O)C(=O)COP(=O)(O)O`: the Potency entry in experiment [1], in experiment [3], in [4], in experiment [5] and in experiment [6] was “inactive” each time. The call in [2] was inactive.
As for `CC(C)(C)N`, the Potency entry in experiment [1], in experiment [10], in experiment [3], in experiment [4], in [5] and in experiment [6] was “inactive” in each case. For the same molecule, the Potency entry in [7] and in experiment [8] was “inactive” each time. Further, the result in [2] was inactive.
`COc1ccc(/C=C/c2cc(OC)cc(=O)o2)cc1`: the Potency entry in [1], in experiment [5], in [6] and in [7] was “inactive” throughout. Also, the molecule was called inactive in [2]. Moreover, the Potency in [10] was 2.79 µM (active); in [4], 5.15 µM (active); in experiment [8], 6.26 µM (active); in experiment [11] it was 7.88 µM (active).
`CC(C)(C(=O)O)c1ccc(C(O)CCCN2CCC(C(O)(c3ccccc3)c3ccccc3)CC2)cc1` (stereo not drawn): the Potency entry in experiment [1], in experiment [3], in experiment [4], in experiment [5], in [6] and in experiment [7] was “inactive” in each case. In addition, the Potency entry in experiment [8] and in experiment [9] was “inactive” in each case. Moreover, the call in [2], in experiment [13] and in experiment [14] was inactive.
`CC(C)=CCCC(C)C=O` (stereo not drawn): the Potency entry in experiment [1], in experiment [10], in [3], in [4], in experiment [5] and in experiment [6] was “inactive” in each case. The Potency result in experiment [7], in experiment [8] and in experiment [9] was “inactive” throughout. Moreover, the molecule was called inactive in experiment [2].
On to `C[C@@H](O)[C@H]1C(=O)N2C(C(=O)O)=C(S[C@@H]3CN[C@H](CNS(N)(=O)=O)C3)[C@H](C)[C@H]12`, for which the Potency entry in [1], in experiment [3], in [4], in experiment [5], in experiment [6] and in [7] was “inactive” each time. Also, the Potency entry in [8] and in experiment [9] was “inactive” in each case. The result in experiment [2] was inactive.
As to `FC1(F)C(F)(F)C(F)(F)C2(F)C(F)(C1(F)F)C(F)(F)C(F)(F)C1(F)C(F)(F)C(F)(F)C(F)(F)C(F)(F)C12F` (stereo not drawn), the Potency result in [1], in experiment [3], in experiment [4], in experiment [5], in [6] and in experiment [7] was “inactive” throughout. The Potency entry in [8] and in [9] was “inactive” in each case. Besides, the result in [2] was inactive.
